Reference: PubChem BioAssay (NCI)
About 83,000 compounds went through this panel and 20% of them were active in at least one assay; those are over-represented in the sample as a whole.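 For each line, cells grew in 96-well plates with the test compound present at a single concentration for 48 hours.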 The source made the active and inactive calls. Rule for the calls: active = growth percent below 10; inactive = the rest.

Each compound was assayed on MCF7 breast (assay: NCI-60 one-dose screen, 48 h (100 = growth as untreated, 0 = no growth, -100 = all killed)). Details: 10 µM unless noted.
With `CCC(=O)Nc1cc2c(cc1Cl)-c1ccccc1C2` the growth was 95.2% (inactive).
In the case of `FC(F)(F)c1ccc(-c2cnc(-c3nn[nH]n3)nc2NC2CCCCCC2)cc1`, the growth is reported as 50.4% [50 µM] (inactive).
`CCn1cnc(C[C@H](NC(=O)[C@H](CCCCNC(=O)Nc2cc(C(F)(F)F)cc(C(F)(F)F)c2)NC(=O)Nc2cc(C(F)(F)F)cc(C(F)(F)F)c2)C(=O)OC)c1` was tested, and the growth was -47% [100 µM] (active).
With `O=c1ncc(-c2ccc(C(F)(F)F)cc2)c(NC2CCCCCC2)[nH]1` the growth was 40.4% (inactive).
In the case of `Nc1nc(Nc2ccccc2SSc2ccccc2Nc2nc(N)nc(-c3cccc(Cl)c3)n2)nc(-c2cccc(Cl)c2)n1`, the growth is reported as 82.8% (inactive).
`Cc1ccc2nc3c(n2c1)C(=O)C(=O)c1ccccc1-3` was tested, and the growth was -64.1% (active).
`O=C1NC(=S)S/C1=C\c1cc(Br)ccc1O` was tested, and the growth was 106% (inactive).
`O=C1OC2(c3ccccc31)c1ccccc1-c1ccccc12` was tested, and the growth was 52.4% (inactive).
With `Cc1sc2nc(NCCc3cccs3)[nH]c(=O)c2c1C` the growth was 87.3% (inactive).
For `COc1cc(/C=N/OC(=O)Nc2ccccc2)cc(OC)c1OC`, the growth was 108% (inactive).
`CSc1nc2nc3c(nc2c(=O)n1C)C(=O)c1ccccc1C3=O` was tested, and the growth was -62.2% (active).
For `O=C(CNc1ccc2c(c1)C(=O)c1ccccc1C2=O)Nc1ccc2c(c1)C(=O)c1ccccc1C2=O`, the growth was -71.1% (active).
`Nc1ccc2c(c1Br)Cc1ccccc1-2` was tested, and the growth was 51% (inactive).
`c1ccc2c(-c3nc4ccccc4[nH]3)cccc2c1` was tested, and the growth was 17.2% (inactive).
For `O=C(O)c1ccc2cccnc2c1O`, the growth was 10.8% (inactive).
`Cc1ccc(-c2c3c(N)nc(-c4ccncc4)nc3nc3c2c(C)nn3-c2ccccc2)cc1` was tested, and the growth was 1.86% (active).
With `N#Cc1c(-c2ccccc2)cc(-c2ccccc2)n(CCCCCCC(=O)O)c1=O` the growth was 67.9% (inactive).
`CCCCCN(CCCCC)CCCNc1c2c(nc3ccc(Cl)cc13)CCCC2` was tested, and the growth was 35.5% (inactive).
With `Cc1cc(C)nc(NS(=O)(=O)c2ccc(Nc3nc4nc(SCc5ccccc5)nc(-c5ccc(O)cc5)c4c(=O)[nH]3)cc2)n1` the growth was 104% (inactive).
For `O=C1/C(=C/c2ccccc2Cl)CCc2ccccc21`, the growth was 87.9% (inactive).
`C/C(=C\CCc1ccoc1)CC/C=C(\C)CCCC1COC(=O)C1` (stereo not given) was tested, and the growth was 90.6% (inactive).
`CC1Cc2ccccc2N1C(=O)c1ccc(C(=O)c2ccccc2)cc1` (stereo not given) was tested, and the growth was 103% (inactive).
In the case of `COC(=O)[C@H](Cc1cn(C)cn1)NC(=O)[C@H](C)NC(=O)Nc1cc(C(F)(F)F)cc(C(F)(F)F)c1`, the growth is reported as -60% [100 µM] (active).
`N#Cc1ccccc1C#Cc1ccccc1C#Cc1ccc(OCCCCCCOc2ccc(C#Cc3ccccc3C#Cc3ccccc3C#N)cc2)cc1` was tested, and the growth was 78.6% (inactive).
In the case of `CC[N+](CCCCCCCCCC[N+](CC)(c1ccccn1)c1ccccn1)(c1ccccn1)c1ccccn1`, the growth is reported as 7.81% (active).
In the case of `COc1ccc2c(c1)C(=Nc1cc(OC)c(OC)c(OC)c1)C(=O)N2`, the growth is reported as 105% (inactive).
`O=C(/C=C/c1c(-c2ccccc2)[nH]c2ccccc12)S(=O)(=O)c1ccccc1` was tested, and the growth was 43.3% (inactive).
`O=c1ccn(C2CC=C(CO)O2)c(=O)[nH]1` (stereo not given) was tested, and the growth was 92% (inactive).
In the case of `C=CCN(/C=C/CN(CC=C)CC=C)CC=C`, the growth is reported as 97% (inactive).
For `Cc1ccc2nc(-c3ccc(N(C)C)c(Br)c3)cn2c1`, the growth was 76.8% (inactive).
For `CN(C)CCC(=O)Nc1ccc(-n2cc(-c3cccc(NC(=S)Nc4cccc(-c5cn(-c6ccc(NC(=O)CCN(C)C)cc6)nn5)c4)c3)nn2)cc1`, the growth was 5.07% (active).
`C[C@]12CC[C@H](O)CC1=CC[C@@H]1[C@@H]2CC[C@]2(C)C(c3cccnc3)=CC[C@@H]12` was tested, and the growth was 61.4% (inactive).
`CCCCCCC(CC#N)(CCC)CCCC` (stereo not given) was tested, and the growth was 96.1% (inactive).
In the case of `CCOC(=O)c1sc(NC(=O)COc2cccc(/C=C3\CCc4cc(OC)ccc4C3=O)c2)nc1C`, the growth is reported as 18.9% (inactive).
In the case of `Cc1ccc(S(=O)(=O)N2CCN(C(=O)CSc3nc4ccc(C)cc4[nH]3)CC2)cc1`, the growth is reported as 98.3% (inactive).
For `CCOC(=O)c1cnc2c(C)cc(C)cc2c1NCCCN(C)C`, the growth was 15.1% (inactive).
In the case of `Cc1ccc(C(NC(=O)c2ccccc2)c2ccc3cccnc3c2O)cc1` (stereo not given), the growth is reported as 24.8% (inactive).
For `COc1ccc(C(=O)COc2ccc(/C=C3\Oc4ccc5ccccc5c4C3=O)cc2)cc1`, the growth was 36.3% (inactive).
`CCOC(=O)CCC(=O)O[C@H]1[C@H](O[C@@H]2[C@@H](C)[C@H](O[C@H]3C[C@@](C)(OC)[C@@H](O)[C@H](C)O3)[C@@H](C)C(=O)O[C@H](CC)[C@@](C)(O)[C@H](O)[C@@H](C)C(=O)[C@H](C)C[C@@]2(C)O)O[C@H](C)C[C@@H]1N(C)C` was tested, and the growth was 113% (inactive).
`COc1ccc(-c2ccc(O)c(C(=O)/C=C/c3cc(OC)c(OC)c(OC)c3)c2)cc1` was tested, and the growth was 64.2% (inactive).

Each compound was assayed on HCT-116 colon in the same assay as above. Details: 10 µM unless noted.
In the case of `CCC(=O)Nc1cc2c(cc1Cl)-c1ccccc1C2`, the growth is reported as 99.2% (inactive).
With `FC(F)(F)c1ccc(-c2cnc(-c3nn[nH]n3)nc2NC2CCCCCC2)cc1` the growth was 33.3% [50 µM] (inactive).
In the case of `CCn1cnc(C[C@H](NC(=O)[C@H](CCCCNC(=O)Nc2cc(C(F)(F)F)cc(C(F)(F)F)c2)NC(=O)Nc2cc(C(F)(F)F)cc(C(F)(F)F)c2)C(=O)OC)c1`, the growth is reported as -100% [100 µM] (active).
With `O=c1ncc(-c2ccc(C(F)(F)F)cc2)c(NC2CCCCCC2)[nH]1` the growth was 39.1% (inactive).
With `Nc1nc(Nc2ccccc2SSc2ccccc2Nc2nc(N)nc(-c3cccc(Cl)c3)n2)nc(-c2cccc(Cl)c2)n1` the growth was 90.9% (inactive).
For `Cc1ccc2nc3c(n2c1)C(=O)C(=O)c1ccccc1-3`, the growth was -50.4% (active).
In the case of `O=C1NC(=S)S/C1=C\c1cc(Br)ccc1O`, the growth is reported as 103% (inactive).
`O=C1OC2(c3ccccc31)c1ccccc1-c1ccccc12` was tested, and the growth was 54.4% (inactive).
In the case of `Cc1sc2nc(NCCc3cccs3)[nH]c(=O)c2c1C`, the growth is reported as 71% (inactive).
In the case of `COc1cc(/C=N/OC(=O)Nc2ccccc2)cc(OC)c1OC`, the growth is reported as 94.3% (inactive).
In the case of `CSc1nc2nc3c(nc2c(=O)n1C)C(=O)c1ccccc1C3=O`, the growth is reported as -37.6% (active).
`O=C(CNc1ccc2c(c1)C(=O)c1ccccc1C2=O)Nc1ccc2c(c1)C(=O)c1ccccc1C2=O` was tested, and the growth was -90.2% (active).
For `Nc1ccc2c(c1Br)Cc1ccccc1-2`, the growth was 98.2% (inactive).
For `c1ccc2c(-c3nc4ccccc4[nH]3)cccc2c1`, the growth was 16.7% (inactive).
In the case of `O=C(O)c1ccc2cccnc2c1O`, the growth is reported as 2.32% (active).
`Cc1ccc(-c2c3c(N)nc(-c4ccncc4)nc3nc3c2c(C)nn3-c2ccccc2)cc1` was tested, and the growth was 12.7% (inactive).
`N#Cc1c(-c2ccccc2)cc(-c2ccccc2)n(CCCCCCC(=O)O)c1=O` was tested, and the growth was 98.5% (inactive).
For `CCCCCN(CCCCC)CCCNc1c2c(nc3ccc(Cl)cc13)CCCC2`, the growth was 5.37% (active).
For `Cc1cc(C)nc(NS(=O)(=O)c2ccc(Nc3nc4nc(SCc5ccccc5)nc(-c5ccc(O)cc5)c4c(=O)[nH]3)cc2)n1`, the growth was 103% (inactive).
In the case of `O=C1/C(=C/c2ccccc2Cl)CCc2ccccc21`, the growth is reported as 99.5% (inactive).
With `C/C(=C\CCc1ccoc1)CC/C=C(\C)CCCC1COC(=O)C1` (stereo not given) the growth was 98.2% (inactive).
With `CC1Cc2ccccc2N1C(=O)c1ccc(C(=O)c2ccccc2)cc1` (stereo not given) the growth was 81.1% (inactive).
With `COC(=O)[C@H](Cc1cn(C)cn1)NC(=O)[C@H](C)NC(=O)Nc1cc(C(F)(F)F)cc(C(F)(F)F)c1` the growth was -84.2% [100 µM] (active).
`N#Cc1ccccc1C#Cc1ccccc1C#Cc1ccc(OCCCCCCOc2ccc(C#Cc3ccccc3C#Cc3ccccc3C#N)cc2)cc1` was tested, and the growth was 91.8% (inactive).
With `CC[N+](CCCCCCCCCC[N+](CC)(c1ccccn1)c1ccccn1)(c1ccccn1)c1ccccn1` the growth was 9.06% (active).
For `COc1ccc2c(c1)C(=Nc1cc(OC)c(OC)c(OC)c1)C(=O)N2`, the growth was 51% (inactive).
`O=C(/C=C/c1c(-c2ccccc2)[nH]c2ccccc12)S(=O)(=O)c1ccccc1` was tested, and the growth was 46.1% (inactive).
In the case of `O=c1ccn(C2CC=C(CO)O2)c(=O)[nH]1` (stereo not given), the growth is reported as 96% (inactive).
For `C=CCN(/C=C/CN(CC=C)CC=C)CC=C`, the growth was 102% (inactive).
In the case of `Cc1ccc2nc(-c3ccc(N(C)C)c(Br)c3)cn2c1`, the growth is reported as 33% (inactive).
For `CN(C)CCC(=O)Nc1ccc(-n2cc(-c3cccc(NC(=S)Nc4cccc(-c5cn(-c6ccc(NC(=O)CCN(C)C)cc6)nn5)c4)c3)nn2)cc1`, the growth was 26.7% (inactive).
`C[C@]12CC[C@H](O)CC1=CC[C@@H]1[C@@H]2CC[C@]2(C)C(c3cccnc3)=CC[C@@H]12` was tested, and the growth was 58.7% (inactive).
For `CCCCCCC(CC#N)(CCC)CCCC` (stereo not given), the growth was 104% (inactive).
`CCOC(=O)c1sc(NC(=O)COc2cccc(/C=C3\CCc4cc(OC)ccc4C3=O)c2)nc1C` was tested, and the growth was 46.5% (inactive).
For `Cc1ccc(S(=O)(=O)N2CCN(C(=O)CSc3nc4ccc(C)cc4[nH]3)CC2)cc1`, the growth was 103% (inactive).
`CCOC(=O)c1cnc2c(C)cc(C)cc2c1NCCCN(C)C` was tested, and the growth was 15.4% (inactive).
In the case of `Cc1ccc(C(NC(=O)c2ccccc2)c2ccc3cccnc3c2O)cc1` (stereo not given), the growth is reported as 22.8% (inactive).
`COc1ccc(C(=O)COc2ccc(/C=C3\Oc4ccc5ccccc5c4C3=O)cc2)cc1` was tested, and the growth was 85.9% (inactive).
With `CCOC(=O)CCC(=O)O[C@H]1[C@H](O[C@@H]2[C@@H](C)[C@H](O[C@H]3C[C@@](C)(OC)[C@@H](O)[C@H](C)O3)[C@@H](C)C(=O)O[C@H](CC)[C@@](C)(O)[C@H](O)[C@@H](C)C(=O)[C@H](C)C[C@@]2(C)O)O[C@H](C)C[C@@H]1N(C)C` the growth was 99.7% (inactive).
`COc1ccc(-c2ccc(O)c(C(=O)/C=C/c3cc(OC)c(OC)c(OC)c3)c2)cc1` was tested, and the growth was 68.8% (inactive).
